How the values were obtained:
Experiment in all cases: DAPPL (digital affinity profiling via proximity ligation, sequencing); 10 mM Tris-HCl pH 7.5, 50 mM NaCl, 1 mM DTT, 4% glycerol, room temperature, 30 min; GST-TFs on glutathione beads, 16-mer random dsDNA library, 0.1% formaldehyde crosslink after washing; high values mean tight binding
FLI1 = molecular target: T1, FLI1 (Homo sapiens, UniProt Q01543 1-452); conditions: protein: recombinant; tags: N-terminal GST; dsDNA, one strand shown
T1 sequence: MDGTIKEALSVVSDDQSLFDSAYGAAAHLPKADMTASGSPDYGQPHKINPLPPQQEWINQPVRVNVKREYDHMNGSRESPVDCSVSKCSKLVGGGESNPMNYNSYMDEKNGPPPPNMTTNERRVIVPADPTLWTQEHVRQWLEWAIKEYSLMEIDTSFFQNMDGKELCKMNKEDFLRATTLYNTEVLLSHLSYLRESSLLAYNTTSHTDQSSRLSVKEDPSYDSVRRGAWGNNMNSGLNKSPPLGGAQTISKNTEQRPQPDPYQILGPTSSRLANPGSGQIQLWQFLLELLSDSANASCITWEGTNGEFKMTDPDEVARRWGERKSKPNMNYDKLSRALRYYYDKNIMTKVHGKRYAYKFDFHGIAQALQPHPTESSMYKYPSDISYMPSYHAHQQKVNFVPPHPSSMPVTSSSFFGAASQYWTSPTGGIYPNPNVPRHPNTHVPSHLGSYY
Outline: (§1)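 The binding signal reported is, for every hexamer, its read frequency for a factor over its read frequency for the tag-only sample. Reads came from pools of yeast-expressed, GST-fused human transcription factors on glutathione beads, barcoded with DNA and mixed with that sample, which were incubated with 200 nmole of a random double-stranded 16-mer DNA library in Tris/NaCl/DTT/glycerol buffer at room temperature for 30 min. After washing, the pools were crosslinked with 0.1% formaldehyde, proximity-ligated with BsaI/T4 ligase for 1 h at 37 °C, PCR-amplified and sequenced on an Illumina NextSeq500.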

ELK1 = molecular target: T2, ELK1 (Homo sapiens, UniProt P19419 1-428); conditions: protein: recombinant; tags: N-terminal GST; dsDNA, one strand shown
T2 sequence: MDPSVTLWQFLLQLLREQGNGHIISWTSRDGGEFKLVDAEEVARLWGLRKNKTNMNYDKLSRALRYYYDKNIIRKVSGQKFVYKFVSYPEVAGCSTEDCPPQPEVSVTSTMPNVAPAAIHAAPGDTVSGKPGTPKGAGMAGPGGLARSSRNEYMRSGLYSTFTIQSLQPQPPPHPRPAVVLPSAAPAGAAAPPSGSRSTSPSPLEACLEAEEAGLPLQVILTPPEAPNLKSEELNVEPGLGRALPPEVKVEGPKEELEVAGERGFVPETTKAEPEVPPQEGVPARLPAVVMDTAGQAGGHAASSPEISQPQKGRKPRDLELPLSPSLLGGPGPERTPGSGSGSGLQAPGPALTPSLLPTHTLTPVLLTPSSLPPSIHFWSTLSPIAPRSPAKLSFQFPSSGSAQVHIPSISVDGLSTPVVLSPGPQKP
Outline: as §1

GABPA = molecular target: T3, GABPA (Homo sapiens, UniProt Q06546 1-454); conditions: protein: recombinant; tags: N-terminal GST; dsDNA, one strand shown
T3 sequence: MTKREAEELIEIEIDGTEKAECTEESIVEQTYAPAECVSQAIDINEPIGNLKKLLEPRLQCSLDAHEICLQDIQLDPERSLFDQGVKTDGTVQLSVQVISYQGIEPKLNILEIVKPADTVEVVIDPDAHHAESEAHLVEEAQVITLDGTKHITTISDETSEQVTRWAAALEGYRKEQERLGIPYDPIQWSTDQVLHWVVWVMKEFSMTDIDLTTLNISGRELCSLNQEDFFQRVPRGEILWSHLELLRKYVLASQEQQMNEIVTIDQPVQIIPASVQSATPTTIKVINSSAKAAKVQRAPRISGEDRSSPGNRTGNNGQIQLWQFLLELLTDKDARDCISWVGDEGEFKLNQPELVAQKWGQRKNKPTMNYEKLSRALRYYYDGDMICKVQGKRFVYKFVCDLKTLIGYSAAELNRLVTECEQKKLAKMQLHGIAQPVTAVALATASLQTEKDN
Outline: as §1

ERG = molecular target: T4, ERG (Homo sapiens, UniProt P11308 1-479); conditions: protein: recombinant; tags: N-terminal GST; dsDNA, one strand shown
T4 sequence: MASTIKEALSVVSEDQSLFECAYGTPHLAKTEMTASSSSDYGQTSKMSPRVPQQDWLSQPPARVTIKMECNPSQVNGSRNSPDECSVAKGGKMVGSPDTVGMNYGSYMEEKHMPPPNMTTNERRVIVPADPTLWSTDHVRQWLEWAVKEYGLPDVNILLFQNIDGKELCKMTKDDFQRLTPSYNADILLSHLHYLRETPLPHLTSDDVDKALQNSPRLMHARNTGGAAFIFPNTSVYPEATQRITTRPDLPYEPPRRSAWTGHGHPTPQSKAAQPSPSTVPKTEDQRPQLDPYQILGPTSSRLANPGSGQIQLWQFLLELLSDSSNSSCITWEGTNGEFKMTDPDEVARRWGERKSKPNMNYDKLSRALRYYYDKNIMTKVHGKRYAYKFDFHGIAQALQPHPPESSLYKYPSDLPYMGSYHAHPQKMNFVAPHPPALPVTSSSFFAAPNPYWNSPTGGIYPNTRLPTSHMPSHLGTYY
Outline: as §1

ELF1 = ELF1 (Homo sapiens, UniProt P32519 1-619); conditions: protein: recombinant; tags: N-terminal GST; dsDNA, one strand shown
Sequence of ELF1 (P32519 whole entry): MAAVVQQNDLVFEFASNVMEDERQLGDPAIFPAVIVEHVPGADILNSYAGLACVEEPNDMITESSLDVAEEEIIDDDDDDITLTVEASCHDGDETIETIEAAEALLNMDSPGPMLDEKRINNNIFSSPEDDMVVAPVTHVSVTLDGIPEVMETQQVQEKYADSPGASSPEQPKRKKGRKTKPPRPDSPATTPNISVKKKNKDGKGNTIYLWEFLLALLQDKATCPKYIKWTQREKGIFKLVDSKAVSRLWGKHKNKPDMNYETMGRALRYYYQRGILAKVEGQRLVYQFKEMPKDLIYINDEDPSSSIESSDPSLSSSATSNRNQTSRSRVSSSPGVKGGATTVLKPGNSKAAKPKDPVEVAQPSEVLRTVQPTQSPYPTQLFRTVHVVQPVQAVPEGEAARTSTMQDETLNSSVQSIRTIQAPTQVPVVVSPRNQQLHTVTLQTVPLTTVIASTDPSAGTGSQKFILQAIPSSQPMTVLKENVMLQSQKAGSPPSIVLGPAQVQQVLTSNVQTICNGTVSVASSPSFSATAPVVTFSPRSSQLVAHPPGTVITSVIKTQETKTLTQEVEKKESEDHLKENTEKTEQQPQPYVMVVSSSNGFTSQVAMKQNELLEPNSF
Outline: as §1

EHF = molecular target: T5, EHF (Homo sapiens, UniProt Q9NZC4 1-300); conditions: protein: recombinant; tags: N-terminal GST; dsDNA, one strand shown
T5 sequence: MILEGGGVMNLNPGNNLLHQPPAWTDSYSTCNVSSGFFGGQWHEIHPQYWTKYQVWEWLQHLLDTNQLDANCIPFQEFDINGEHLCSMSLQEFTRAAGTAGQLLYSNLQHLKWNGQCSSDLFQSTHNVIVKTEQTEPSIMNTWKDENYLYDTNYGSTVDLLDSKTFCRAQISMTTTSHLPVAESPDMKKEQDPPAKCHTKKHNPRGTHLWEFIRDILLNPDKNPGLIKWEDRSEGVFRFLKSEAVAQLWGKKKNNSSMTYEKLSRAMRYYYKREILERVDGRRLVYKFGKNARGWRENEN
Outline: as §1

SPI1 = SPI1 (Homo sapiens, UniProt P17947 1-270); conditions: protein: recombinant; tags: N-terminal GST; dsDNA, one strand shown
Outline: as §1

SPIB = SPIB (Homo sapiens, UniProt Q01892 1-262); conditions: protein: recombinant; tags: N-terminal GST; dsDNA, one strand shown
Sequence of SPIB (Q01892 whole entry): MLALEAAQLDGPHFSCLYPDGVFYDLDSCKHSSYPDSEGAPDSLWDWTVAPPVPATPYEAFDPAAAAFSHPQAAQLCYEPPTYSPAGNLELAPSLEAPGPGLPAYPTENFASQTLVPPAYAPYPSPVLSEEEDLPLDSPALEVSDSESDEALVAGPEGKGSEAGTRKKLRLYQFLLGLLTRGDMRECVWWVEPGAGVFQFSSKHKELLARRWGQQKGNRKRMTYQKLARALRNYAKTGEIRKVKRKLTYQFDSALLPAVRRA
Outline: as §1

ELK3 = molecular target: T6, ELK3 (Homo sapiens, UniProt P41970 1-407); conditions: protein: recombinant; tags: N-terminal GST; dsDNA, one strand shown
T6 sequence: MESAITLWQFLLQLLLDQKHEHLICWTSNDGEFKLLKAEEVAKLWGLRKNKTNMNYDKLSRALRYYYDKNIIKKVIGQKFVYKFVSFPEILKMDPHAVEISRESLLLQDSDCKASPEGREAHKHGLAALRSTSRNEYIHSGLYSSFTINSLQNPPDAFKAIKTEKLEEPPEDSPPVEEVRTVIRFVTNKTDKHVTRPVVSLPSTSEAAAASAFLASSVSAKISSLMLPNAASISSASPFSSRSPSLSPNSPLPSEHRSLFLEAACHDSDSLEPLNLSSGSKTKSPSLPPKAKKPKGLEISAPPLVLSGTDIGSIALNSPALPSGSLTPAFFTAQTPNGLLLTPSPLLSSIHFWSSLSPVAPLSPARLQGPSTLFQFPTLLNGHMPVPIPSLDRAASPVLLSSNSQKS
Outline: as §1

FEV = molecular target: T7, FEV (Homo sapiens, UniProt Q99581 1-238); conditions: protein: recombinant; tags: N-terminal GST; dsDNA, one strand shown
T7 sequence: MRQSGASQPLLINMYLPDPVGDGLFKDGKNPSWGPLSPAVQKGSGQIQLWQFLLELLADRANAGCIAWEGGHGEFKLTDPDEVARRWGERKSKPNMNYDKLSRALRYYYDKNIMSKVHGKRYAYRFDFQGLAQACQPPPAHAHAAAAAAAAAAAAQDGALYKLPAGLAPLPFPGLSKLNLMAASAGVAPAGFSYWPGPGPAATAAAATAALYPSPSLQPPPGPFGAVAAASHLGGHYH
Outline: as §1

ETV5 = ETV5 (Homo sapiens, UniProt P41161 1-510); conditions: protein: recombinant; tags: N-terminal GST; dsDNA, one strand shown
Sequence of ETV5 (P41161 whole entry): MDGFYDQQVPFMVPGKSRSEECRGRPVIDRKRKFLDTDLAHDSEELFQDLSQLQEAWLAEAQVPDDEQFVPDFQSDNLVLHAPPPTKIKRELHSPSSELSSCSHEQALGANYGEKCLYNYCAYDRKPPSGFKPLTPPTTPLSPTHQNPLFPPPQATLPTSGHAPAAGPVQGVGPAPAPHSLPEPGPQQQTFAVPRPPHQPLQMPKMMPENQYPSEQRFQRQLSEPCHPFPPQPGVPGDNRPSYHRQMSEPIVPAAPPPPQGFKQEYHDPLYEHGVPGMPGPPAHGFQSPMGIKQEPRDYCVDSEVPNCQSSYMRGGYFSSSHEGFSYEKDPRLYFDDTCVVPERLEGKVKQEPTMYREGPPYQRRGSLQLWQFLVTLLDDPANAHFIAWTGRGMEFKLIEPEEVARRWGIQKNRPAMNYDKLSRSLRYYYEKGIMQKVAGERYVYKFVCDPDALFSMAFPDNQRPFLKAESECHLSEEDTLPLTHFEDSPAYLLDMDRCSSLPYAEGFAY
Outline: as §1

HSF1 = HSF1 (Homo sapiens, UniProt Q00613 1-529); conditions: protein: recombinant; tags: N-terminal GST; chain copies: 3; dsDNA, one strand shown
Sequence of HSF1 (Q00613 whole entry): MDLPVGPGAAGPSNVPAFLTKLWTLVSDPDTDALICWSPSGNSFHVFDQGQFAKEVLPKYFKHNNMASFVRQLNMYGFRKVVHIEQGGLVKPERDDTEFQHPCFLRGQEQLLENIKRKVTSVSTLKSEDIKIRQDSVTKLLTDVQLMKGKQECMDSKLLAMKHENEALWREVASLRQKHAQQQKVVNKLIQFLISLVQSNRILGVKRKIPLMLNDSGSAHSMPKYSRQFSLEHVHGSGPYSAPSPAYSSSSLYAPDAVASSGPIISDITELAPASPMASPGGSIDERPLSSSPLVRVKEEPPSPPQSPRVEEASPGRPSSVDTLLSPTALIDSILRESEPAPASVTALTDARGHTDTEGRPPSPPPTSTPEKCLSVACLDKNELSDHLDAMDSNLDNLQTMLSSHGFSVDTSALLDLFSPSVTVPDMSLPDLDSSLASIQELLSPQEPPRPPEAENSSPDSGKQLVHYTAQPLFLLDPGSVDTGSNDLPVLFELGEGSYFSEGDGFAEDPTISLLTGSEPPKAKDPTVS
Outline: as §1

SPIC = molecular target: T8, SPIC (Homo sapiens, UniProt Q8N5J4 1-248); conditions: protein: recombinant; tags: N-terminal GST; dsDNA, one strand shown
T8 sequence: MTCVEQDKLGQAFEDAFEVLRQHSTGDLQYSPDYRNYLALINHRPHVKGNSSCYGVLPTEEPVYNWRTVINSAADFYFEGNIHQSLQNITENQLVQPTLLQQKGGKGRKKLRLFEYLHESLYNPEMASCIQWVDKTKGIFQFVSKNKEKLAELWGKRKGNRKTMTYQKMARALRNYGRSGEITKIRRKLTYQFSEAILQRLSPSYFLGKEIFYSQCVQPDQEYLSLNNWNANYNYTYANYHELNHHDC
Outline: as §1

ELF4 = ELF4 (Homo sapiens, UniProt Q99607 1-663); conditions: protein: recombinant; tags: N-terminal GST; dsDNA, one strand shown
Sequence of ELF4 (Q99607 whole entry): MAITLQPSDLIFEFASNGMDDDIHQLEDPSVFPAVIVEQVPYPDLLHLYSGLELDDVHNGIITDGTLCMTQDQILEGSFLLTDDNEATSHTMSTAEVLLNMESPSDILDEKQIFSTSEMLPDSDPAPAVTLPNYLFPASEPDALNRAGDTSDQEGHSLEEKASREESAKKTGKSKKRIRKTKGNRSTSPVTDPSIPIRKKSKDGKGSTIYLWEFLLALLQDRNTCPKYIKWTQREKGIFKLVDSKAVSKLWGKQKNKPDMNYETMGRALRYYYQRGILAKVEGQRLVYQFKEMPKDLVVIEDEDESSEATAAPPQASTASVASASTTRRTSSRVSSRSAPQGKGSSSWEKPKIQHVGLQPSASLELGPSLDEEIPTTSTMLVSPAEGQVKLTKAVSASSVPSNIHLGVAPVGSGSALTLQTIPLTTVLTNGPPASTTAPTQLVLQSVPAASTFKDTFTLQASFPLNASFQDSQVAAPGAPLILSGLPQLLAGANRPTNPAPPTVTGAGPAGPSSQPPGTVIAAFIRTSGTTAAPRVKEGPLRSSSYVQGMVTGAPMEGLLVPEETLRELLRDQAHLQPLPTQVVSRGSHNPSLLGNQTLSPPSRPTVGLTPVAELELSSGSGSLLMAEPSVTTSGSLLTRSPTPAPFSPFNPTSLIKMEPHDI
Outline: as §1

ELK4 = molecular target: T9, ELK4 (Homo sapiens, UniProt P28324-2 1-405); conditions: protein: recombinant; tags: N-terminal GST; dsDNA, one strand shown
T9 sequence: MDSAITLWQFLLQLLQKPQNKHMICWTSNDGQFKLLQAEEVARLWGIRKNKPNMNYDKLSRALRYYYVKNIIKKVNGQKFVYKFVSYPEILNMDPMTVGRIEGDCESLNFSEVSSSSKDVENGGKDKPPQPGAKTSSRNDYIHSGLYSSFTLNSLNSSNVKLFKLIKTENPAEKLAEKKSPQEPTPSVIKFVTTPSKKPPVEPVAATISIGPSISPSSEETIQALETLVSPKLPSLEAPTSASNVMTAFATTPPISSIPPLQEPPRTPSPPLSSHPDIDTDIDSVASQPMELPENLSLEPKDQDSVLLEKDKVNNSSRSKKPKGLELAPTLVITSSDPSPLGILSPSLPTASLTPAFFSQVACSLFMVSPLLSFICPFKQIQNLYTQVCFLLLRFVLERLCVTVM
Outline: as §1

ETV2 = molecular target: T10, ETV2 (Homo sapiens, UniProt O00321 1-342); conditions: protein: recombinant; tags: N-terminal GST; dsDNA, one strand shown
T10 sequence: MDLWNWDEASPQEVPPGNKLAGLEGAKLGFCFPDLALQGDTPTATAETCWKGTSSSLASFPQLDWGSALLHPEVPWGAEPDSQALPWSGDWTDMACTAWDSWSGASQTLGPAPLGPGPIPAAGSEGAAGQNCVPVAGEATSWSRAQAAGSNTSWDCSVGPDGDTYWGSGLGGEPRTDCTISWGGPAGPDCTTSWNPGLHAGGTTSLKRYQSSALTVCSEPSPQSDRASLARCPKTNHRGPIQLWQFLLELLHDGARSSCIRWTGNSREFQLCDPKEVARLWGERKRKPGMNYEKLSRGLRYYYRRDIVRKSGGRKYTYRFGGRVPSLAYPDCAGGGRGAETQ
Outline: as §1

ELF3 = molecular target: T11, ELF3 (Homo sapiens, UniProt P78545 1-371); conditions: protein: recombinant; tags: N-terminal GST; dsDNA, one strand shown
T11 sequence: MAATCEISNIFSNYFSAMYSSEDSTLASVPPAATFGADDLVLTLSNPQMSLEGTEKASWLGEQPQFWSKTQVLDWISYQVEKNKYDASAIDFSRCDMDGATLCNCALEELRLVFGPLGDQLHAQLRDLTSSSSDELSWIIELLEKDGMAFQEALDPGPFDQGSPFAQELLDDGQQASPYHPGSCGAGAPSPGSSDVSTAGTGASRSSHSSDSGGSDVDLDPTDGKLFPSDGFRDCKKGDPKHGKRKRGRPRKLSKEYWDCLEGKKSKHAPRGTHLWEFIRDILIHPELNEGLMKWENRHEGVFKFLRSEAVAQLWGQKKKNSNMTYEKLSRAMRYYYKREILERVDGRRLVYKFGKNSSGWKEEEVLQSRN
Outline: as §1

CRX = CRX (Homo sapiens, UniProt O43186 1-299); conditions: protein: recombinant; tags: N-terminal GST; dsDNA, one strand shown
Sequence of CRX (O43186 whole entry): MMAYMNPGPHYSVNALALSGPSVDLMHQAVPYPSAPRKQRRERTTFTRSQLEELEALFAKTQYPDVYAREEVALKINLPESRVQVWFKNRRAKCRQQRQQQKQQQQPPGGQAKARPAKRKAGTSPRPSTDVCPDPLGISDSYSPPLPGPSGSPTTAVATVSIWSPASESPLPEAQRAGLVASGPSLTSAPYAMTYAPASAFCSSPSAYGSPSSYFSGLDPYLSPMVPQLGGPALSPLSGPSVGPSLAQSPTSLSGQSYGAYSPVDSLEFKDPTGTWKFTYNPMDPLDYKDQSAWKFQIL
Outline: as §1

ETV1 = ETV1 (Homo sapiens, UniProt P50549 1-477); conditions: protein: recombinant; tags: N-terminal GST; dsDNA, one strand shown
Sequence of ETV1 (P50549 whole entry): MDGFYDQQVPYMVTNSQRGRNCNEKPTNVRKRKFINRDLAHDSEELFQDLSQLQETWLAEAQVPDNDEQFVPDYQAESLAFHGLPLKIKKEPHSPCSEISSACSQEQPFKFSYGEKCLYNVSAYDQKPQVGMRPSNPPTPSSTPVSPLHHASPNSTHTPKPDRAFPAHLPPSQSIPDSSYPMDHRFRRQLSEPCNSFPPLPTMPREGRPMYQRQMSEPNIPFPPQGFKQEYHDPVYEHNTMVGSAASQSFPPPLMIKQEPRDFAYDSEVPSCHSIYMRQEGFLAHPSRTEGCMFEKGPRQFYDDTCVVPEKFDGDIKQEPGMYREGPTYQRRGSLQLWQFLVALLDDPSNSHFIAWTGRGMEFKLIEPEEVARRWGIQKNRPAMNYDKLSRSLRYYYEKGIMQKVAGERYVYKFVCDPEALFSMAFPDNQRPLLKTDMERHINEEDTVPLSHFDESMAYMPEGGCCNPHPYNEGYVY
Outline: as §1

TTCTCT was tested, and the binding signal (FLI1) was 1.29 fold enrichment (6-mer frequency, TF over GST control), the binding signal (ELK1) was 1.3 fold enrichment (6-mer frequency, TF over GST control) and the binding signal (GABPA) was 1.27 fold enrichment (6-mer frequency, TF over GST control). The binding signal (ERG) was 1.32 fold enrichment (6-mer frequency, TF over GST control), the binding signal (ELF1) was 1.33 fold enrichment (6-mer frequency, TF over GST control) and the binding signal (EHF) was 1.27 fold enrichment (6-mer frequency, TF over GST control). For the same sequence, the binding signal (SPI1) was 1.3 fold enrichment (6-mer frequency, TF over GST control), the binding signal (SPIB) was 1.16 fold enrichment (6-mer frequency, TF over GST control) and the binding signal (ELK3) was 1.29 fold enrichment (6-mer frequency, TF over GST control). For the same sequence, the binding signal (FEV) was 1.22 fold enrichment (6-mer frequency, TF over GST control), the binding signal (ETV5) was 1.24 fold enrichment (6-mer frequency, TF over GST control) and the binding signal (HSF1) was 1.84 fold enrichment (6-mer frequency, TF over GST control). The binding signal (SPIC) was 1.16 fold enrichment (6-mer frequency, TF over GST control), the binding signal (ELF4) was 1.26 fold enrichment (6-mer frequency, TF over GST control) and the binding signal (ELK4) was 1.33 fold enrichment (6-mer frequency, TF over GST control). The binding signal (ETV2) was 1.29 fold enrichment (6-mer frequency, TF over GST control), the binding signal (ELF3) was 1.37 fold enrichment (6-mer frequency, TF over GST control) and the binding signal (CRX) was 1.49 fold enrichment (6-mer frequency, TF over GST control). The binding signal (ETV1) was 1.36 fold enrichment (6-mer frequency, TF over GST control).

Source: article PMC7862700, “An all-to-all approach to the identification of sequence-specific readers for epigenetic DNA modifications on cytosine”
